# From paper PMC11062922 (Nature Chemical Biology, 2023)
# Read-outs that look alike come from different tables or passages of the source.
# Tests used:
# Parameters in all cases: species or system human, MV4-11 + K-562 + COLO205 + SK-N-BE2 + OVCAR-8
# ADCK3 = conditions: read-out: apparent Kd, n = 1
# CLK1 = conditions: read-out: apparent Kd; compound concentrations: 100 nM and 1000 nM (sheet 'Samples'), CATDS: 7.7083223058971695E-2; n = 1
# CLK4 = conditions: read-out: apparent Kd; compound concentrations: 100 nM and 1000 nM (sheet 'Samples'), CATDS: 5.4708251309819003E-2; n = 1
# FER = conditions: read-out: apparent Kd; compound concentrations: 100 nM and 1000 nM (sheet 'Samples'), CATDS: 0.15534788887379899; n = 1
# FES = conditions: read-out: apparent Kd; compound concentrations: 100 nM and 1000 nM (sheet 'Samples'), CATDS: 6.2151263603986602E-2; n = 1
# IGF1R = conditions: read-out: apparent Kd, n = 1
# INSR = conditions: read-out: apparent Kd; compound concentrations: 100 nM and 1000 nM (sheet 'Samples'), CATDS: 0.19841534550213699; n = 1
# PLK1 = conditions: read-out: apparent Kd; compound concentrations: 100 nM and 1000 nM (sheet 'Samples'), CATDS: 5.09869917251893E-2; n = 1
# PRKCZ = conditions: read-out: apparent Kd; compound concentrations: 100 nM and 1000 nM (sheet 'Samples'), CATDS: 4.7711419359540999E-2; n = 1
# PTK2B = conditions: read-out: apparent Kd; compound concentrations: 100 nM and 1000 nM (sheet 'Samples'), CATDS: 0.144435732024948; n = 1
# PTK2 = conditions: read-out: apparent Kd; compound concentrations: 100 nM and 1000 nM (sheet 'Samples'), CATDS: 9.0293978496921806E-2; n = 1
# RIPK3 = conditions: read-out: apparent Kd; compound concentrations: 100 nM and 1000 nM (sheet 'Samples'), CATDS: 4.6981822696137099E-2; n = 1
# TNK1 = conditions: read-out: apparent Kd; compound concentrations: 100 nM and 1000 nM (sheet 'Samples'), CATDS: 8.1384476326193098E-2; n = 1
# TTK = conditions: read-out: apparent Kd; compound concentrations: 100 nM and 1000 nM (sheet 'Samples'), CATDS: 4.6872796614934702E-2; n = 1
# AKT2 = conditions: read-out: apparent Kd; compound concentrations:100 nM and 1000 nM (sheet 'Samples'); n = 1
# CDK17 = conditions: read-out: apparent Kd; compound concentrations:100 nM and 1000 nM (sheet 'Samples'); n = 1
# CIT = conditions: read-out: apparent Kd; compound concentrations:100 nM and 1000 nM (sheet 'Samples'); n = 1
# DCTPP1 = conditions: read-out: apparent Kd; compound concentrations:100 nM and 1000 nM (sheet 'Samples'); n = 1
# EPHA1 = conditions: read-out: apparent Kd; compound concentrations:100 nM and 1000 nM (sheet 'Samples'); n = 1
# EPHB6 = conditions: read-out: apparent Kd; compound concentrations:100 nM and 1000 nM (sheet 'Samples'); n = 1
# ERBB3 = conditions: read-out: apparent Kd; compound concentrations:100 nM and 1000 nM (sheet 'Samples'); n = 1
# ERN2 = conditions: read-out: apparent Kd; compound concentrations:100 nM and 1000 nM (sheet 'Samples'); n = 1
# JAK2 = conditions: read-out: apparent Kd; compound concentrations:100 nM and 1000 nM (sheet 'Samples'); n = 1
# MELK = conditions: read-out: apparent Kd; compound concentrations:100 nM and 1000 nM (sheet 'Samples'); n = 1
# PDGFRB = conditions: read-out: apparent Kd; compound concentrations:100 nM and 1000 nM (sheet 'Samples'); n = 1
# PYGL = conditions: read-out: apparent Kd; compound concentrations:100 nM and 1000 nM (sheet 'Samples'); n = 1
# RIOK2 = conditions: read-out: apparent Kd; compound concentrations:100 nM and 1000 nM (sheet 'Samples'); n = 1
# TTN = conditions: read-out: apparent Kd; compound concentrations:100 nM and 1000 nM (sheet 'Samples'); n = 1
# [1] = compound concentrations:100 nM and 1000 nM (sheet 'Samples')
structure (smiles),measurement,setting,value
COc1cc(C)c(NC(=O)CN(C)C)cc1Nc1nc(Nc2cccc(F)c2C(N)=O)c2cc[nH]c2n1 [GSK2213727A],potency estimated from few doses,"ADCK3; compound concentrations: 100 nM and 1000 nM (sheet 'Samples'), CATDS: 5.9808730869804497E-2",0.688 µM
same,potency estimated from few doses,CLK1,0.335 µM
same,potency estimated from few doses,CLK4,0.936 µM
same,potency estimated from few doses,FER,0.0827 µM
same,potency estimated from few doses,FES,0.609 µM
same,potency estimated from few doses,"IGF1R; compound concentrations: 100 nM and 1000 nM (sheet 'Samples'), CATDS: 0.14317930106922699",0.0947 µM
same,potency estimated from few doses,INSR,0.0567 µM
same,potency estimated from few doses,PLK1,1.23 µM
same,potency estimated from few doses,PRKCZ,1.66 µM
same,potency estimated from few doses,PTK2B,0.0933 µM
same,potency estimated from few doses,PTK2,0.231 µM
same,potency estimated from few doses,RIPK3,1.79 µM
same,potency estimated from few doses,TNK1,0.293 µM
same,potency estimated from few doses,TTK,1.81 µM
Nc1nc(-c2ccc3c(N)n[nH]c3c2)cc(N2CCC[C@@H](C(=O)Nc3ccccc3)C2)n1.Nc1nc(-c2ccc3c(N)n[nH]c3c2)cc(N2CCC[C@@H](C(=O)Nc3ccccc3)C2)n1.O=C(O)C(F)(F)F.O=C(O)C(F)(F)F [GSK2288359A],potency estimated from few doses,ADCK3; [1],1.1 µM
CNc1nc(-c2ccc3c(N)n[nH]c3c2)cc(N2C[C@@H](C(=O)NC3CCCCC3)CC[C@H]2C)n1 [GSK2334470],potency estimated from few doses,ADCK3; [1],1.18 µM
same,potency estimated from few doses,AKT2,1.57 µM
same,potency estimated from few doses,CDK17,2.13 µM
same,potency estimated from few doses,CIT,1.43 µM
same,potency estimated from few doses,DCTPP1,1.89 µM
same,potency estimated from few doses,EPHA1,0.845 µM
same,potency estimated from few doses,EPHB6,1.84 µM
same,potency estimated from few doses,ERBB3,1.36 µM
same,potency estimated from few doses,ERN2,1.44 µM
same,potency estimated from few doses,IGF1R; [1],2.36 µM
same,potency estimated from few doses,JAK2,0.47 µM
same,potency estimated from few doses,MELK,1.64 µM
same,potency estimated from few doses,PDGFRB,1.95 µM
same,potency estimated from few doses,PYGL,2.02 µM
same,potency estimated from few doses,RIOK2,2.11 µM
same,potency estimated from few doses,TTN,0.945 µM
